Test results published in PubChem BioAssay (NCATS).
Inconclusive results are not listed. Entries that show only a call come without a potency. Active and inactive are the calls of the source. Unless noted, the call rests on the fitted dose curve; in most records, active means well fitted curve in the direction sought with a large enough effect; inconclusive means small, poorly fitted or top-dose-only effect, or another doubt; inactive means no such curve, though single readings can be large; an effect the other way counts as inactive or inconclusive. Where a SMILES comes first, the peptide text is derived from it. [ ]: non-standard residue; d: D form. pGlu = O=C1CC[C@@H](C(=O)O)N1; Thz = O=C(O)[C@@H]1CSCN1

Columns and labels:
[1] = S16 Schwann cell viability assay (CellTiter-Glo assay) (AID 624031); further: nearly all actives have a fitted effect of over 70% in size; further: potency means the concentration at half of the fitted maximal effect
Method in brief: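 Following overnight culture in 10% FBS DMEM, parental S16 rat Schwann cells are dosed for 24 h at 37 °C. Viability is read as CellTiter-Glo luminescence and expressed as % activity relative to DMSO (0%) and no-cell wells.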

[2] = S16 Schwann cell PMP22 intronic element firefly luciferase assay (AID 624032); further: nearly all actives have a fitted effect of over 30% in size; further: potency means the concentration at half of the fitted maximal effect
Method in brief: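 Rat S16 Schwann cells stably carrying firefly luciferase driven by a PMP22 intronic element, in 10% FBS, treated 24 h at 37 C. ONE-Glo luminescence normalized to PTC124 control and DMSO (0%); curves classed by r2, magnitude and activity.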

[3] = S16 Schwann cell PMP22 intronic element beta-lactamase assay (AID 624044; calls by dose curve; further: nearly all actives have a fitted effect of over 15% in size; further: potency means the concentration at half of the fitted maximal effect)
Method in brief: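 Beta-lactamase reporter under a PMP22 intronic regulatory element in stable S16 rat Schwann cells; 24 h compound exposure. 460 nm blue signal normalized between DMSO (0%) and potassium clavulanate, with 535 nm FRET tracking viability; curves classed by r2 and response.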

[4] = qHTS of Trypanosoma Brucei Inhibitors: LOPAC Validation (AID 624147)
Method in brief: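 Glycolytic pyruvate kinase of T. brucei was incubated with substrate, test compound and 130 uM ADP for 45 minutes at room temperature. Luminescent Kinase-Glo Plus signal was measured after 10 minutes.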

[5] = target: Glucagon-like peptide 1 receptor (Homo sapiens) (UniProt P43220); assay: qHTS of GLP-1 Receptor Agonists: LOPAC Validation (AID 624148);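 further: higher luminescence signal means agonism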
Chain of Glucagon-like peptide 1 receptor (Homo sapiens) (P43220 whole entry, looked up): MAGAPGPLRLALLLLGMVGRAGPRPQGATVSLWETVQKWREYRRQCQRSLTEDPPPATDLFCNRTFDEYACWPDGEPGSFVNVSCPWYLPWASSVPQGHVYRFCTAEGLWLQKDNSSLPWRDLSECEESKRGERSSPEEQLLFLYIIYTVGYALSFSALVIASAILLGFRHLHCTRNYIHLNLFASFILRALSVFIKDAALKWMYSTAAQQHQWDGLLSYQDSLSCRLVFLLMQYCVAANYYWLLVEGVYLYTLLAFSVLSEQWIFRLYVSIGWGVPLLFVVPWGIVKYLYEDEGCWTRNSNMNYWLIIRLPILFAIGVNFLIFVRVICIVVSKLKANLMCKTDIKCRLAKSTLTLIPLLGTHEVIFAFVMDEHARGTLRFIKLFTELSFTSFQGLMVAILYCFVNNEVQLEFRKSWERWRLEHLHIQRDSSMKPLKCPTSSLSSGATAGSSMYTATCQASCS
Method in brief: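 HEK293 cells stably co-expressing GLP-1R and a cAMP-responsive luciferase reporter, plated 12 hours before compound, then incubated 4-6 hr at 37 deg C. Luminescence read 12 min after detection reagent.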

[6] = HTS Assay for Allosteric Antagonists of the Human D2 Dopamine Receptor: Hit Validation in HTRF (AID 624455);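 further: stable D1 dopamine receptor cell line scored for blocking the D1 response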
Method in brief: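 Inhibition of the D1-mediated response was measured by HTRF. Cells used were a line stably expressing the D1 dopamine receptor.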

[7] = target: Glutaminase kidney isoform, mitochondrial (Homo sapiens) (UniProt O94925); assay: qHTS for Inhibitors of Glutaminase (GLS): LOPAC Validation (AID 624146);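 further: glutamate product detected by oxidase and peroxidase coupled Amplex red fluorescence gain; series mostly up to about 46 µM; nearly all actives have a fitted effect of over 60% in size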
Chain of Glutaminase kidney isoform, mitochondrial (Homo sapiens) (O94925 whole entry, looked up, canonical isoform): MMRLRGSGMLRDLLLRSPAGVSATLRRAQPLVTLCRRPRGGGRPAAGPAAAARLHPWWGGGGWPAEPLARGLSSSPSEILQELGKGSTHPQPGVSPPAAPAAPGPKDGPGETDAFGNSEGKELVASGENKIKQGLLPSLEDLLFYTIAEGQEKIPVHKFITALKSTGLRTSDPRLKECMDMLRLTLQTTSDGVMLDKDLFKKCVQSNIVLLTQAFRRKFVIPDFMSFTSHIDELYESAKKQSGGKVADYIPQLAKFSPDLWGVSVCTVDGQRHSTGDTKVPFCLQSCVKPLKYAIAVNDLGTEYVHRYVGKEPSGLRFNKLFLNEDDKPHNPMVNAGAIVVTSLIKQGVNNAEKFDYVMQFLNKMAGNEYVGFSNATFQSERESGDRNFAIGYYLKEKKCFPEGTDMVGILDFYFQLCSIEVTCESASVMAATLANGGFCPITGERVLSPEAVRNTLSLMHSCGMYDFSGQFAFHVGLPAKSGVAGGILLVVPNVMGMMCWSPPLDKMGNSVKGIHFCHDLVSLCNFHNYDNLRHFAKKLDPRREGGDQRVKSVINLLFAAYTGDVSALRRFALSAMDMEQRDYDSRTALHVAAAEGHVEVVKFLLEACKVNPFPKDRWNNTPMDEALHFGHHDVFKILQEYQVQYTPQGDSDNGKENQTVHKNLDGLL
Method in brief: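 hKGA; 45 mM KH2PO4 pH 8.2 + 0.02% Tween-20; cpd via pin tool; 1 mM Gln soln; GluOx/HRP/Amplex Red; RT 30 min; fluor. t0 & final.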

[8] = qHTS of Nrf2 Activators: LOPAC Validation (AID 624149)
Method in brief: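 Luciferase signal from ARE activation, read with Steady-Glo after 30 min at room temperature. Compounds were pin-transferred onto AREc32_Fluc cells (1000/well, OPTI-MEM/5% FBS, seeded overnight) and left 24 hr at 37 deg C.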

In the case of `CC1(C)[C@@H](O)CC[C@]2(C)[C@H]3C(=O)C=C4[C@@H]5C[C@@](C)(C(=O)O)CC[C@]5(C)CC[C@@]4(C)[C@]3(C)CC[C@@H]12`, the Potency [1] is reported as “inactive”, the Potency [2] is reported as 8.09 µM (active) and the Potency [3] is reported as “inactive”.

In the case of `CCOC(=O)c1ccccc1O`, the Potency [1] is reported as “inactive”, the Potency [2] is reported as “inactive” and the Potency [3] is reported as “inactive”.

For `CN1CCN(c2cc3c(nn2)Oc2ccccc2N3C)CC1`, the Potency [1] was “inactive”.

In the case of `COc1cc2c3cc1Oc1cc(ccc1O)C[C@@H]1c4c(cc(OC)c(O)c4Oc4ccc(cc4)C[C@@H]3N(C)CC2)CC[N+]1(C)C`, the Potency [1] is reported as “inactive” and the Potency [2] is reported as “inactive”.

With `Oc1c(Br)cc(Br)c2cccnc12` the Potency [1] was “inactive”, the Potency [2] was “inactive” and the Potency [3] was 19.9 µM (active).

In the case of `Clc1ccccc1-c1nc(-c2ccncc2)no1`, the Potency [1] is reported as “inactive” and the Potency [2] is reported as “inactive”.

In the case of `Cc1[nH]cnc1CN1CCc2c(c3ccccc3n2C)C1=O`, the Potency [1] is reported as “inactive” and the Potency [2] is reported as “inactive”.

For `C=C(Nc1ccc(OCC)cc1)Nc1ccc(OCC)cc1`, the Potency [1] was “inactive”, the Potency [2] was “inactive” and the Potency [3] was “inactive”.

In the case of `CC1(C)C[C@@H]1C(=O)N/C(=C\CCCCSC[C@H](N)C(=O)O)C(=O)O`, the Potency [1] is reported as “inactive” and the Potency [2] is reported as “inactive”.

In the case of `Cc1cc(O)c2ccccc2c1O`, the Potency [1] is reported as 12.8 µM (active), the Potency [2] is reported as 25.6 µM (active) and the Potency [3] is reported as “inactive”.

In the case of `c1ccc2sc(SN3CCOCC3)nc2c1`, the Potency [1] is reported as “inactive” and the Potency [2] is reported as “inactive”.

For `O=C(O)COc1ccc(C(=O)c2cccs2)c(Cl)c1Cl`, the Potency [1] was “inactive”, the Potency [2] was “inactive” and the Potency [3] was “inactive”.

For `Cc1ccc(O)c(-n2nc3ccccc3n2)c1`, the Potency [1] was “inactive”, the Potency [2] was “inactive” and the Potency [3] was “inactive”.

For `O=C(/C=C/c1ccccc1)NCCO`, the Potency [1] was “inactive”, the Potency [2] was “inactive” and the Potency [3] was “inactive”.

In the case of `NC(=O)C(c1ccccc1)(c1ccccc1)[C@@H]1CCN(CCc2ccc3c(c2)CCO3)C1`, the Potency [1] is reported as “inactive”.

For `COc1ccc(-c2cc(=S)ss2)cc1`, the Potency [1] was “inactive” and the Potency [2] was “inactive”.

In the case of `O=C(O)Cc1ccc(-c2ccccc2)cc1`, the Potency [1] is reported as “inactive” and the Potency [2] is reported as “inactive”.

In the case of `COc1cc(/C=C/C(=O)N2CCN(CC(=O)N3CCCC3)CC2)cc(OC)c1OC`, the Potency [1] is reported as “inactive”, the Potency [2] is reported as “inactive” and the Potency [3] is reported as “inactive”.

With `CCCCCCCCCCCC(=O)[O][Sn]([CH2]CCC)([CH2]CCC)[O]C(=O)CCCCCCCCCCC` the Potency [1] was “inactive”, the Potency [2] was 9.07 µM (active) and the Potency [3] was “inactive”.

In the case of `CC1(C)S[C@@H]2[C@H](NC(=O)[C@H](NC(=O)N3CCN(S(C)(=O)=O)C3=O)c3ccccc3)C(=O)N2[C@H]1C(=O)O`, the Potency [1] is reported as “inactive”, the Potency [2] is reported as “inactive” and the Potency [3] is reported as “inactive”.

In the case of `CCCCC[C@H](O)/C=C/[C@@H]1[C@@H](C/C=C\CCCC(=O)O)[C@@H](O)C[C@H]1O`, the Potency [1] is reported as “inactive”, the Potency [2] is reported as “inactive” and the Potency [3] is reported as “inactive”.

For `O=C1CN(/N=C/c2ccc(-c3ccc([N+](=O)[O-])cc3)o2)C(=O)N1`, the Potency [1] was “inactive”, the Potency [2] was “inactive” and the Potency [3] was “inactive”.

With `C[S+](CC[C@H](N)C(=O)O)C[C@H]1O[C@@H](n2cnc3c(N)ncnc32)[C@H](O)[C@@H]1O` (some centres not stated) the Potency [1] was “inactive”.

In the case of `CC(C(=O)O)c1ccc2c(c1)[nH]c1ccc(Cl)cc12` (configuration not stated), the Potency [1] is reported as “inactive” and the Potency [2] is reported as “inactive”.

With `CCCSc1ccc2nc(NC(=O)OC)[nH]c2c1` the Potency [1] was “inactive”.

With `CCCCCC[C@@H](O)C/C=C\CCCCCCCC(=O)O` the Potency [1] was “inactive”, the Potency [2] was “inactive” and the Potency [3] was “inactive”.

For `O=C(Nc1ccc(C(=O)O)c(O)c1)c1ccccc1`, the Potency [1] was “inactive”, the Potency [2] was “inactive” and the Potency [3] was “inactive”.

For `Nc1ccc(C(=O)O)c(O)c1`, the Potency [1] was “inactive” and the Potency [2] was “inactive”.

In the case of `CCOc1ccc2nc(S(N)(=O)=O)sc2c1`, the Potency [1] is reported as “inactive” and the Potency [2] is reported as “inactive”.

With `[O-][n+]1ccccc1SSc1cccc[n+]1[O-]` the Potency [1] was 12.8 µM (active), the Potency [2] was 0.361 µM (active) and the Potency [3] was 1.12 µM (active).

For `C=CCN1C(=O)C(CC(C)C)NC1=S` (configuration not stated), the Potency [1] was “inactive”, the Potency [2] was “inactive” and the Potency [3] was “inactive”.

For `Cc1c(Nc2ncccc2C(=O)O)cccc1C(F)(F)F`, the Potency [1] was “inactive” and the Potency [2] was “inactive”.

For `CCCCCCOc1ccccc1C(N)=O`, the Potency [1] was “inactive”, the Potency [2] was “inactive” and the Potency [3] was “inactive”.

With `O=C(O)[C@H](CC(=O)N1C[C@H]2CCCC[C@H]2C1)Cc1ccccc1` the Potency [1] was “inactive” and the Potency [2] was “inactive”.

For `Cc1ccc(C(=O)c2ccc(CC(=O)O)n2C)cc1`, the Potency [1] was “inactive” and the Potency [2] was “inactive”.

With `O=C1CC[C@@H](C(=O)N2CSC[C@H]2C(=O)O)N1` ([pGlu]-[Thz]-OH) the Potency [1] was “inactive”, the Potency [2] was “inactive” and the Potency [3] was “inactive”.

For `Nc1c(CC(=O)O)cccc1C(=O)c1ccc(Br)cc1`, the Potency [1] was “inactive” and the Potency [2] was “inactive”.

In the case of `CC1OC1P(=O)(O)O` (configuration not stated), the Potency [1] is reported as “inactive”, the Potency [2] is reported as “inactive” and the Potency [4] is reported as “inactive”. For the same molecule, the outcome [5] was “inactive” and the Potency [6] was “inactive”.

In the case of `O=C(O)/C=C/C(O)c1ccc(Cl)cc1` (configuration not stated), the Potency [1] is reported as “inactive”, the Potency [2] is reported as “inactive” and the Potency [3] is reported as “inactive”. For the same molecule, the Potency [7] was “inactive”, the Potency [4] was “inactive” and the outcome [5] was “inactive”. The outcome [8] was “inactive” and the Potency [6] was “inactive”.

With `CN1C2CC(OC(=O)[C@H](CO)c3ccccc3)CC1C1OC12` (some centres not stated) the Potency [7] was “inactive”, the Potency [4] was “inactive” and the outcome [5] was “inactive”. For the same molecule, the outcome [8] was “inactive” and the Potency [6] was “inactive”.
